SMILES strings stand for the structures.

The target of the assay is T1, Aspartate--tRNA(Asp/Asn) ligase (Mycobacterium tuberculosis (strain ATCC 25618 / H37Rv)) (UniProt P9WFW3).
T1 sequence (whole entry): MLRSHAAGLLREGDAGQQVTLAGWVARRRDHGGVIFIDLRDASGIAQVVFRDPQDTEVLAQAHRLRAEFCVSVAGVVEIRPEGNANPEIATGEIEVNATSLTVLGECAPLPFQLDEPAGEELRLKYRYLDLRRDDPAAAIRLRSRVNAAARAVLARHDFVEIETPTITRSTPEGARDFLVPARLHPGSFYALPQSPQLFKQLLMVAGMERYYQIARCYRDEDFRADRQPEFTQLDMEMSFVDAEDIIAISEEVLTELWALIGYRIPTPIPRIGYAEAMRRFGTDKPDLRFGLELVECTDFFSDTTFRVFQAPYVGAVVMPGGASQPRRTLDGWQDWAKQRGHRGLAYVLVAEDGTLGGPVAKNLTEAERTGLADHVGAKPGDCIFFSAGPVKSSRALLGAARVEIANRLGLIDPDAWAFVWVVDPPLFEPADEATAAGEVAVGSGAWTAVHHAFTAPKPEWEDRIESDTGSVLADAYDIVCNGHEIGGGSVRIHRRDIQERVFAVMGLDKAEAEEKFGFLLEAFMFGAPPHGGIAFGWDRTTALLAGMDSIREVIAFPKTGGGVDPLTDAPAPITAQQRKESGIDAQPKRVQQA
The assay can be described thus: Assay for Asp RNA synthetase-1 from Mycobacterium tuberculosis. The class given is functional. Further details: scale not given: in the data most compounds retested in dose-response had high values. The following applies: 30 µM.
Regarding `Cc1nc(C)n(CC2CCCN2CCCc2ccccc2)n1` (stereo not given), the Percent Effect is 0.747%. Then `CCc1nc(CN(Cc2cccs2)CC2CCCO2)no1` (stereo not given), with 2.75%; and `O=C(NCC1CCOC1)Nc1ccc(OCC(F)(F)F)nc1` (stereo not given), with -1.61%; and `CN(C)C(=O)N1CCN(Cc2noc(Cc3ccccc3)n2)CC1`, with 0.542%. The value for `O[C@H]1[C@H](n2cc(-c3ccccc3)nn2)c2ccccc2C12CCNCC2` was 6.77%. Then `COc1cccc(OC)c1CN1CCC2(CC(Nc3ccncn3)C2)C1` (stereo not given), with 3.04%; and `COc1ccccc1CN1CC[C@]2(C[C@H](OC)CO2)C1`, with -1.25%.

Take `CCc1n[nH]c(C2CN(C(=O)c3csnn3)CCO2)n1` (stereo not given): the Percent Effect worked out at 1.53%. As for `COC1CCN(C(=O)Cc2csc(-c3ncccn3)n2)CC1`, the Percent Effect was -5.19%. Then `O=C(c1cnccn1)N1CCN(Cc2ccncc2)c2ncccc2C1`, with 0.815%. Regarding `CCn1cc(CN2CCCN(C(=O)c3ccn(C)c(=O)c3)CC2)cn1`, the Percent Effect is 1.33%. The value for `CC(C)CCN(C)C(=O)c1nc(S(C)(=O)=O)n2ccccc12` was -3.39%. The value for `CC(NCc1cccnc1)c1ccc(OCC(=O)NC2CC2)cc1` (stereo not given) was 4.26%; that for `COCC1Cn2nnc(-c3cnn(C)c3)c2CN1Cc1ccco1` (stereo not given) was 0.436%; that for `CC(C)c1n[nH]c(C2CN(C(=O)C3=COCC3)CCO2)n1` (stereo not given) was -3.88%. The value for `CC1(C)CN(C(=O)NCCc2ccn(-c3ccccc3)n2)CCO1` was 2.57%.

On to `CCc1noc(C(C)N2CCN(Cc3ncc(C(C)(C)C)o3)CC2)n1` (stereo not given), for which the Percent Effect was -1.28%.

Consider `O=C(C1CCCC1)N1CCC2(CC1)COCCN2CC1CC1`, for which the Percent Effect was -3.37%.

In the case of `CN(C(=O)c1cccc(C(=O)NS(C)(=O)=O)c1)c1ccccc1`, the Percent Effect turned out to be 9.93%. The value for `O=C(Nc1ccccc1F)N(CCO)Cc1ccsc1` was -3.39%.

The values above are taken from ChEMBL document CHEMBL3988442, “University of Dundee, Small-Polar-MMV Screening Library” (2021).
